Screening data from PubChem BioAssay.
In the library only some 5% were active in any assay of this set; here they are far more common.
SENP6 block – blocks the human protease SENP6; AID 2599; 330,000 tested, 1.8% active; inhibition, % at 10 µM; Recombinant SENP6 catalytic domain, aminoluciferin luminescence;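 active = inhibition above about 50% at the single tested dose, limit read from the data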;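 note: plate controls were DMSO wells with enzyme for no effect and DMSO wells lacking enzyme for full effect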
SENP8 block-1 – blocks human SENP8 cleavage of Nedd8 substrate; recombinant SENP8, Nedd8 substrate fluorescence; inhibition, % at 20 µM; 360,000 tested, 0.64% active; AID 602440; in the data active = inhibition mostly above about 40%, no sharp cut-off; inactive = mostly below about 27%
AHR activator – activates the human aryl hydrocarbon receptor | 320,000 tested, 2.5% active | P35869 | AID 2796 | AHR-responsive luciferase reporter cells, luminescence | activation, % at 5 µM; in the data active = activation above about 47%;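 note: 0% = vehicle wells and 100% = reference agonist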
SENP8 block-2 – blocks the human protease SENP8; inhibition, % at 10 µM; purified SENP8, Z-RLRGG-aminoluciferin cleavage, luminescence; Q96LD8; 330,000 tested, 1.2% active; in the data active = inhibition above about 50%
SENP7 block – blocks the human protease SENP7; recombinant SENP7, Z-RLRGG-aminoluciferin luminescence, 40 min; inhibition, % at 5 µM; 330,000 tested, 1.5% active; AID 434973;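 active = inhibition above about 50% at the single test dose, limit read from the data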;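 note: plate controls were DMSO with enzyme for no effect and no enzyme buffer wells for full effect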
Target sequence (Q9BQF6 706-1050 limits assumed): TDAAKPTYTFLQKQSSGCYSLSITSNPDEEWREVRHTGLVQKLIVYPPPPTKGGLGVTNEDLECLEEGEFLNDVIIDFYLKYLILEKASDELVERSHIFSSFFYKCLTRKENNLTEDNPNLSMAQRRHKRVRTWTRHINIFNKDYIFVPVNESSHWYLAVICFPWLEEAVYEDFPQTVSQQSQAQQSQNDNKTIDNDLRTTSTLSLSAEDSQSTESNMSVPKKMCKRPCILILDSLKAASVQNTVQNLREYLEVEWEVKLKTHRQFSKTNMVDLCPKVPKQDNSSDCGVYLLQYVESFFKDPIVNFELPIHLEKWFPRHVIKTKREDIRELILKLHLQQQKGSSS
EBI2 block – blocks human EBI2 receptor beta-arrestin signaling; 360,000 tested, 0.81% active; EBI2 beta-arrestin recruitment, luminescence, 7a,25-OHC stimulated; inhibition, % at 5 µM; P32249; AID 651636; in the data active = inhibition above about 38%;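 note: enzyme fragment complementation signal reports receptor beta-arrestin coupling in cells; 0% = agonist plus DMSO wells and 100% = wells without agonist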
SENP8 confirm – human SENP8 inhibition, confirmed. 6,200 tested, 40% active. AID 488912. shares compounds with SENP7 block. inhibition, % at 12.5 µM. Recombinant SENP8, Z-RLRGG-aminoluciferin luminescence, 60 min;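 active = mean inhibition across replicates above about 50%, limit read from the data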
SENP6 conf – human SENP6 inhibition, confirmed | shares compounds with SENP7 block | recombinant SENP6, Z-RLRGG-aminoluciferin luminescence | inhibition, % at 12.5 µM | 6,200 tested, 58% active | AID 488915
SENP7 confirm – confirmation of human SENP7 protease inhibitors; shares compounds with SENP7 block; recombinant SENP7, Z-RLRGG-aminoluciferin luminescence, 40 min; inhibition, % at 12.5 µM; 6,200 tested, 69% active; AID 488917
Casp3 SENP sel – selectivity test for SENP inhibitors: human caspase-3 inhibition; shares compounds with SENP7 block; purified caspase-3, Z-DEVD-aminoluciferin luminescence, 60 min; inhibition, % at 12.5 µM; 6,200 tested, 60% active; AID 488918;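 active = mean inhibition above about 50%, limit read from the data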;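 note: plate controls were enzyme with DMSO for no effect and wells without caspase-3 for full effect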
Target sequence (P42574 28-227 limits assumed): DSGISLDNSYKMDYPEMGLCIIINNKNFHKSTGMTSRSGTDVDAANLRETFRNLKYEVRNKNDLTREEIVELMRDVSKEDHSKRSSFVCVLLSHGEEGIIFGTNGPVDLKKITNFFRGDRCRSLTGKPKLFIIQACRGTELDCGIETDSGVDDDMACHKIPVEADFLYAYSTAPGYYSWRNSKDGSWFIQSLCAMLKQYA
SENP luc ctr – interferes with luciferase luminescence in SENP counter-screen; shares compounds with SENP7 block; Pre-incubated SENP8/Z-RLRGG-aminoluciferin, luciferase luminescence interference; inhibition, % at 12.5 µM; 6,200 tested, 39% active; AID 488919;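 active = mean inhibition above about 50% when retested at one dose, limit read from the data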;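 note: plate controls were DMSO wells with completed reaction for no effect and substrate without enzyme for full effect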
Numbers without * were called inactive.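 Rule for the calls, unless noted: active = mean inhibition above about 50% in the one-dose retest (limit read from the data); inactive = the rest.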

Screening Cc1nnnn1CC(=O)Nc1ccccc1[N+](=O)[O-] returned SENP6 block 11, SENP8 block-1 6, AHR activator -3, SENP8 block-2 -4, SENP7 block -1 and EBI2 block -6.
`COCCCOc1cc(NCc2ccccc2)c2ncn(C(C)C)c2c1` gave SENP6 block -9, SENP8 block-1 22, AHR activator 6, SENP8 block-2 -8, SENP7 block 4 and EBI2 block -11.
`O=Cc1ccc(N2Cc3ccccc3C2)cc1` gave SENP6 block 68*, SENP8 block-1 -45, AHR activator 2, SENP8 block-2 54*, SENP7 block 43, EBI2 block 3, SENP8 confirm 26, SENP6 conf 55*, SENP7 confirm 81*, Casp3 SENP sel 66* and SENP luc ctr 12.
For C#CCSc1nc2sc3c(c2c(=O)n1C)CCC3 the results were SENP6 block 7, SENP8 block-1 9, AHR activator -1, SENP8 block-2 -5, SENP7 block -5 and EBI2 block 0.
Screening COC(=O)c1ccc(S(=O)(=O)N2C3CCC2CC(NC(=O)C2CC2)C3)cc1 (configuration not stated) returned SENP6 block -12, SENP8 block-1 4, AHR activator 1, SENP8 block-2 -1, SENP7 block 4 and EBI2 block 3.
Screening COc1ccc2c(c1)CC/C2=N\OC(=O)c1ccccc1C returned SENP6 block 79*, SENP8 block-1 7, AHR activator 1, SENP8 block-2 73*, SENP7 block 80*, EBI2 block 18, SENP8 confirm 28, SENP6 conf 82*, SENP7 confirm 83*, Casp3 SENP sel 72* and SENP luc ctr 39.
`COC(=O)c1ccc(-c2ccc(Cl)cc2)nc1C` gave SENP6 block 76*, SENP8 block-1 16, AHR activator -5, SENP8 block-2 58*, SENP7 block 76*, EBI2 block 8, SENP8 confirm 21, SENP6 conf 64*, SENP7 confirm 90*, Casp3 SENP sel 52* and SENP luc ctr 30.
COc1ccc(NC(=S)Nc2ccc(F)cc2)cc1 was read as SENP6 block -38, SENP8 block-1 11, AHR activator 0, SENP8 block-2 -15, SENP7 block -13 and EBI2 block 17.
Screening Cc1cc(C(=O)NCc2ccccc2F)c2ccccc2n1 returned SENP6 block -1, SENP8 block-1 -12, AHR activator 1, SENP8 block-2 -10, SENP7 block -4 and EBI2 block 7.
Screening COc1cc(OC)c(NC(=O)c2ccc(F)cc2)cc1Cl returned SENP6 block -3, SENP8 block-1 -357, AHR activator 2, SENP8 block-2 -4, SENP7 block 0 and EBI2 block 6.
Screening O=C(Nc1ccc(C2SCCS2)cc1)c1ccccc1 returned SENP6 block 50, SENP8 block-1 -9, AHR activator 4, SENP8 block-2 53*, SENP7 block 92*, EBI2 block 10, SENP8 confirm 2, SENP6 conf 2, SENP7 confirm 28, Casp3 SENP sel 23 and SENP luc ctr 7.
O=C(CCCCC(=O)NC1CCCC1)NC1CCCC1 was read as SENP6 block 10, SENP8 block-1 32, AHR activator 1, SENP8 block-2 0, SENP7 block 7 and EBI2 block -5.
Cc1nc2ccccc2c(=O)n1NC(=O)COc1ccccc1 was read as SENP6 block -9, SENP8 block-1 6, AHR activator 0, SENP8 block-2 -7, SENP7 block 57*, EBI2 block -8, SENP8 confirm 9, SENP6 conf 6, SENP7 confirm 13, Casp3 SENP sel 7 and SENP luc ctr 5.
COc1ccc(CN2CCN(C(=O)c3cccc4ccccc34)CC2)c(OC)c1OC was read as SENP6 block 12, SENP8 block-1 0, AHR activator 6, SENP8 block-2 -7, SENP7 block 9 and EBI2 block 2.
`O=C(Nc1nnc(CCc2ccccc2)s1)c1ccccc1F` gave SENP6 block 51*, SENP8 block-1 11, AHR activator -4, SENP8 block-2 3, SENP7 block 40, EBI2 block -10, SENP8 confirm 36, SENP6 conf 33, SENP7 confirm 58*, Casp3 SENP sel 48 and SENP luc ctr 6.
Screening COc1ccc(Cc2cc(NCc3ccccc3)c3ncn(C(C)C)c3c2)cc1 returned SENP6 block -2, SENP8 block-1 12, AHR activator 6, SENP8 block-2 5, SENP7 block 3 and EBI2 block 15.
For CCC1CCCCN1C(=O)CCc1nnc(Cc2cc(OC)ccc2OC)o1 (configuration not stated) the results were SENP6 block -10, SENP8 block-1 26, AHR activator 12, SENP8 block-2 -3, SENP7 block 0 and EBI2 block 6.
Screening N#CC(Cc1cccs1)c1nc2ccccc2[nH]1 (configuration not stated) returned SENP8 block-1 -34 and EBI2 block -5.
`CC(=O)c1cccc2c(O)c(C3=Nc4ccccc4C3=O)[nH]c12` gave SENP6 block 54*, SENP8 block-1 -1, AHR activator 61*, SENP8 block-2 59*, SENP7 block 13, EBI2 block 1, SENP8 confirm 48, SENP6 conf 60*, SENP7 confirm 43, Casp3 SENP sel 46 and SENP luc ctr 19.
CSc1nc2nc(-c3ccccc3)cc(=O)n2[nH]1 was read as SENP6 block 53*, SENP8 block-1 19, AHR activator 4, SENP8 block-2 11, SENP7 block 9, EBI2 block -18, SENP8 confirm 27, SENP6 conf 22, SENP7 confirm 64*, Casp3 SENP sel 75* and SENP luc ctr 50*.
